Screening results (PubChem BioAssay)
SARS PLP yeast = qHTS of Yeast-based Assay for SARS-CoV PLP; S. cerevisiae expressing SARS-CoV PLpro, growth rescue; Potency, µM (top dose mostly 32.9 µM), for the others: at the highest dose activity, positive = growth rescue, actives largely listed as activators; 330,000 tested, 0.19% active; AID 485353, 2010; calls by dose curve; note: 0% is about no effect; nearly all actives have a fitted effect of over 55% in size
Sm TGR block = qHTS Assay for the Inhibitors of Schistosoma Mansoni Peroxiredoxins; purified TGR, DTNB reduction, TNB absorbance 405 nm; Potency, µM (series often up to 114 µM), without a hit: at the highest dose activity change, negative = inhibition, actives largely listed as inhibitors; 360,000 tested, 3% active; AID 485364, 2010; active = well fitted inhibition curve with a large enough effect; inconclusive = small, poorly fitted or top-dose-only effect; inactive = no such curve, though single readings can be large or run the other way; note: % is set by controls: 0 for no effect and ±100 for the full control effect; nearly all actives have a fitted effect of over 60% in size
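TGR 20 nM + NADPH 100 uM (dispensed conc.), cpd preinc 15 min RT; start with NADPH (500 uM addition) then DTNB (15 mM addition). Kinetic TNB absorbance, 405 nm filter. Four-parameter Hill fit across titration.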
Numbers without * were called inactive; [ ] = dose if it differs, or a comment. Rows were chosen to be rich in hits. Some 3% of all compounds tested hit in one or more screens of this group. Potency is the fitted concentration of half-maximal effect.

COc1ccc2nc(NC3=NCCC3)sc2c1 was read as SARS PLP yeast -3% and Sm TGR block 12%.
`Cc1ccc(-n2nnnc2Sc2ccc(S(=O)(=O)NCCN(C)C)cc2[N+](=O)[O-])cc1` gave SARS PLP yeast inconclusive and Sm TGR block 25µM*.
Screening CCOc1ccccc1NC(=O)CC1C(=O)NCCN1C(=O)c1ccc(F)cc1 (centres undefined) returned Sm TGR block 6%.
O=S(=O)(NCCS(=O)(=O)N1CCN(c2cccc(Cl)c2)CC1)c1ccc(F)cc1 was read as Sm TGR block 5%.
`CCOc1ccc(CCNC(=O)Cn2nc(CC)n3c(cc4c(OC)cccc43)c2=O)cc1OCC` gave Sm TGR block 11%.
`O=S(=O)(c1ccc(F)cc1)c1snnc1-c1ccccc1` gave SARS PLP yeast -15% and Sm TGR block 35µM*.
For CCCS(=O)(=O)N1CC(=O)N(c2cccc(Cl)c2)C(C)(C(=O)NC2CCCCC2)C1 (centres undefined) the results were Sm TGR block 0%.
For Cc1ccc(S[C@@H](CCN2CC[C@H](C)CCC2=O)c2ccccc2)cc1 the results were SARS PLP yeast -17% and Sm TGR block 0%.
`Cc1ccc(-c2c(C#N)c(N)nc3c2CCCCC3)o1` gave SARS PLP yeast -5% and Sm TGR block -24%.
`COc1ccc(CCNC(=O)CSc2nnnn2-c2cccc(C(C)=O)c2)cc1OC` gave Sm TGR block 2%.
Screening Cc1ccc(C(=O)/C=C/C(=O)O)cc1 returned SARS PLP yeast -34% and Sm TGR block 2.5µM*.
COc1ccc(OCC(=O)OC2CCN(C)CC2)cc1 was read as SARS PLP yeast 5% and Sm TGR block -31%.
`CCCN(N=Nc1cccc([N+](=O)[O-])c1)c1cccc([N+](=O)[O-])c1` gave SARS PLP yeast -4% and Sm TGR block 50µM*.
`CCc1ccc(NC(=O)COC(=O)/C=C/c2ccco2)cc1` gave SARS PLP yeast -22%.
`O=C(Nc1cccc(C(=O)N2CCCCC2)c1)c1nsc2ccccc12` gave Sm TGR block 1%.
Screening O=C(COc1ccc(F)cc1)Nc1ccc(OCc2cc(=O)n3ccsc3n2)cc1 returned Sm TGR block -6%.
Screening CC(C)NC(=S)NC(=O)c1ccc(Cl)cc1Cl returned SARS PLP yeast 7.9µM* and Sm TGR block -22%.
Cn1c(=O)c2c(c3ccccc31)OC(=O)CC2c1cccc(F)c1 (centres undefined) was read as Sm TGR block -4%.
Screening COc1ccccc1CN1CCNC(=O)C1=O returned Sm TGR block -6%.
COc1ccc([C@]23Cc4cc(C#N)ccc4[C@H](O2)c2c(cc(C)n(Cc4ccccc4)c2=O)O3)cc1 was read as SARS PLP yeast 2%[6.58 µM] and Sm TGR block -33%[22.9 µM].
CC(C)NC(=O)N1[C@H](c2cccs2)[C@@H](C)C(=O)[C@@H](C)[C@@H]1c1cccs1 was read as Sm TGR block 1%.
Nc1ncc2c(n1)CC(c1ccco1)CC2=O (centres undefined) was read as SARS PLP yeast 8% and Sm TGR block 50µM*.
